# Laboratory results from PubChem BioAssay AID686979 (National Center for Advancing Translational Sciences (NCATS), 2013).
# Among all 420,000 compounds or so, about 50,000 (12%) were called active. Not shown: some 26% with an inconclusive outcome. The sample holds actives, similar compounds and a random draw of the others, so the mix is not that of the screen. Values without a mark were called inactive. Calls come from the whole dose curve; as a rule, active = well fitted inhibition curve with a large enough effect; inconclusive = small, poorly fitted or top-dose-only effect; inactive = flat fitted curve, though single readings scatter.
# Assay: qHTS for Inhibitors of human tyrosyl-DNA phosphodiesterase 1 (TDP1): qHTS in cells in presence of CPT; note: nearly all actives have a fitted effect of over 55% in size
# Conditions: chicken DT40 Tdp1-/-;hTDP1 cells + 20 nM CPT, ATP luminescence, 48 h; series mostly up to 46.2 µM; activity change, negative = growth inhibition: at the top concentration
# Method in brief: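 Cell growth measured by CellTiter-Glo luminescence after a minimum 48 h, 37 C compound exposure with 20 nM CPT in Tdp1-knockout DT40 cells stably expressing hTDP1, seeded 400/well; qHTS titration format.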
# % is set by controls: 0 for no effect and ±100 for the full control effect; potency is the fitted concentration of half-maximal effect.
Structure (SMILES),"activity change, negative = growth inhibition",Potency
CCOc1ccc(NC(=O)c2ccc(CSc3nnnn3C)cc2)cc1,-9.3%,
CCOc1ccc(NCCC(=O)c2ccc3c(c2)OCO3)cc1,,25.9 µM (active)
COCCNC(=O)c1snc2ccc(Cl)cc12,-8.22%,
Brc1cc(/C=N/n2cnnc2)oc1Br,-27.2%,
C=CC(=O)Nc1ccc(Nc2ccnc(Nc3ccc(N4CCN(C)CC4)cc3)n2)cc1,,9.2 µM (active)
O=S(=O)(NCCCc1ccccc1)c1ccc(Br)cc1,0.36%,
CCN(c1ccccc1)S(=O)(=O)c1cc2c(cc1C)n(C)c(=O)c(=O)n2C,11.4%,
CCOC(=O)C1CCCN(S(=O)(=O)c2ccc3c(c2)C(C)(C)C(=O)N3C)C1 (stereo not given),-2.23%,
Cc1csc[n+]1CCC1CCCCC1,,20 µM (active)
CCOC(=O)C(Cc1ccc(N)cc1)N1C(=O)c2ccccc2C1=O (stereo not given),-20.1%,
COCC(=O)N(C)C[C@H]1Oc2cc(Br)ccc2S(=O)(=O)N([C@H](C)CO)C[C@H]1C,-9.87%,
Cc1ccccc1NC(=O)Cc1nc(COC(=O)c2cccnc2Cl)cs1,-26.9%,
O=S(=O)(Nc1ccccc1Br)c1cccs1,9.21%,
Cc1cccc(-n2ncc(Cl)c(Cl)c2=O)c1,,5.17 µM (active)
COc1ccc(CCNC(=O)c2ccc3c(c2)nc(C)n3-c2ccc(Br)cc2)cc1OC,,20.6 µM (active)
COc1ccccc1C(=O)N/C(=C/c1ccc2c(c1)OCO2)C(=O)Nc1cccc(C(=O)O)c1,-15.3%,
CCOc1cc(N2CCOCC2)c(OCC)cc1NC(=O)c1ccc(C)s1,,9.2 µM (active)
CC(=O)OC(COc1ccc(F)cc1)Cn1cnc2ccccc21 (stereo not given),-18.6%,
Cn1c(SCC(=O)N2CCCCC2)nc2c(c1=O)SCC2,-8.32%,
COc1ccc(-c2c(NC(=O)c3ccco3)oc3ccc(Cl)cc3c2=O)cc1,-6.75%,
Cc1ccc2c(c1)C1CN(C)CCC1N2C(=S)Nc1ccc(OC(F)F)cc1 (stereo not given),-1.44%,
O=C(/C=C/c1ccc(Cl)c([N+](=O)[O-])c1)c1ccc(O)cc1,,4.11 µM (active)
Cc1ccccc1NC(=O)N1CCCC1C(=O)NCc1ccccc1 (stereo not given),-11.8%,
O=C(OC12CC3CC(CC(C3)C1)C2)c1ccc(NCc2cc(O)ccc2O)cc1,,2.06 µM (active)
O=C(CSc1nc2ccc([N+](=O)[O-])cc2[nH]1)c1ccc(Cl)cc1,-27%,

Structure (SMILES),"activity change, negative = growth inhibition",Potency
CC(=O)N1CC(=O)N(CC(=O)Nc2ccc(Br)cc2)C1=S,-13.4%,
COc1ccc(C2=NN(C(=O)c3ccccc3C(=O)O)C(c3ccccc3O)C2)cc1 (stereo not given),17%,
COc1ccc(N2C(=O)CS(=O)(=O)C23C(=O)N(Cc2ccc(C)cc2)c2ccccc23)cc1Cl (stereo not given),-25%,
CC1CCN(S(=O)(=O)c2ccc3[nH]c(=O)ccc3c2)CC1,-2.79%,
Nc1nc(CSc2nnnn2-c2ccccc2)nc(Nc2ccccc2)n1,-16%,
COC(=O)c1scc(S(=O)(=O)C(C)(C)C)c1-n1cccc1,-11.3%,
COCCn1c(N)c(NCc2ccccc2)c(=O)[nH]c1=O,-27.3%,
CCOc1ccc(S(=O)(=O)N2CCCCC2)cc1NC(=O)CN1CCCC1c1cccs1 (stereo not given),,3.66 µM (active)
Cc1ccc(Cn2cc(C(=O)NN)c(=O)c3ccc(F)cc32)cc1,-22.5%,
CCN(Cc1ccncc1)C(=S)Nc1ccccc1C,-14.5%,
O=C1CCC(C(=O)N2CCC(O)(c3ccccc3)CC2)CN1CCc1ccccc1 (stereo not given),-4.28%,
Cc1cccc(N=C2SC(C)CN2C(=O)CN2C(=O)NC3(CCCC3)C2=O)c1 (stereo not given),1.26%,
COCc1c(C(=O)OCC(=O)Nc2ccc(OC(F)F)cc2)oc2ccccc12,-15.4%,
CCn1c(C)c(C)c2cc(C(=O)N3CCN(c4cccc(C)c4C)CC3)ccc21,,20.6 µM (active)
C=CCn1c(CCc2ccc(OC(C)C)cc2)n[nH]c1=S,-29.5%,
O=C(CN1CCOCC1)N/N=C/c1ccc(-c2ccc(Br)cc2)o1,15.3%,
COC(=O)c1sc(=S)n(-c2ccc(Cl)cc2)c1C,-11.9%,
CCc1c(C)sc(NC(=O)C2c3ccccc3Oc3ccccc32)c1C(=O)OC(C)C,-13.5%,
Cc1ccc(C)c(S(=O)(=O)N2CCN(C(=O)Nc3ccccc3)CC2)c1,1.6%,
O=C(O)c1[nH]c2ccccc2c1C(c1cccc(O)c1)c1c(C(=O)O)[nH]c2ccccc12,-4.46%,
COc1cc2ccccc2cc1C(=O)Nc1ccncc1,-17.4%,
CCN1CCN(Cc2c(O)ccc3c(=O)c(-c4ccc(OC)c(OC)c4)c(C(F)(F)F)oc23)CC1,-18.3%,
Cc1ccc(S(=O)(=O)N2CCCC2C(=O)OCc2nc3sc(C)c(C)c3c(=O)[nH]2)cc1 (stereo not given),-12.6%,
Cc1cccc(C(=O)Nc2ccc(S(=O)(=O)N3CCCCC3c3cccnc3)cc2)c1 (stereo not given),,23.1 µM (active)
CC(C)OCCCNC(=O)CNC(=O)c1cccs1,3.22%,

Structure (SMILES),"activity change, negative = growth inhibition",Potency
Cc1c(C(=O)Nc2cccc(Cl)c2)cn2c(nc3ccccc32)c1C#N,,16.4 µM (active)
COc1ccc(C2c3ccc(O)cc3Oc3ncn(CCCO)c(=N)c32)cc1OC (stereo not given),-0.452%,
CCC(=O)Nc1ccccc1N1CCN(S(C)(=O)=O)CC1,-17.6%,
CCOC(=O)N1CCN(Cc2ccc3c(c2)CN(C(=O)c2cccc(-n4cccn4)c2)CCO3)CC1,-11.3% [at 9.04 µM],
CCN(CC)CCCN=C(N)N,-4.33%,
Cc1ccc(N2C(=O)C3C4C=CC(CC4)C3C2=O)cc1Cl (stereo not given),-2.58%,
CCn1c(CNC(=O)c2ccccc2)nnc1SCC(=O)N1CCN(c2ccccc2)CC1,-0.967%,
COc1ccc(-c2csc(C(O)c3cccc(Cl)c3)n2)cn1 (stereo not given),,16.4 µM (active)
CN(CC(=O)Nc1ccccc1F)CC(=O)Nc1ccccc1Br,-2.65%,
Nc1ccccc1SC(C[N+](=O)[O-])c1ccccc1 (stereo not given),,4.11 µM (active)
CC(=O)c1cccc(-c2cnc3c(NC=O)cc(-c4ccccc4Oc4ccccc4)cn23)c1,,14.6 µM (active)
CC(C)NC(=O)/C(C#N)=C\c1ccc(N(C)C)c(Br)c1,8.04%,
COc1ccc(C(=O)Nc2ccc(CN3CCOCC3)cc2)cc1,-20.4%,
CCN(CC)C(=O)CSc1nc2ccsc2c(=O)n1Cc1ccccc1Cl,,18.4 µM (active)
CCOC(=O)C1CCCN(C(=O)Cn2ncc3c(=O)oc4ccc(C)cc4c32)C1 (stereo not given),-12.6%,
Cc1cc2c(cc1C)N(Cc1ccccc1)C1=NCCCN12,,13 µM (active)
CCCC(=O)Nc1ccc(C(=O)N/N=C/c2ccc[nH]2)cc1,-17.9%,
Cc1ccnc(NC(=O)CNC(=O)c2ccccc2)c1,46.1%,
CC(C)CC(=O)Nc1ccc(Cc2ccncc2)cc1,-22.1%,
CC(=O)Nc1ccc(NC(=O)CSc2nnc3c4cc(Br)ccc4n(C)c3n2)cc1,-12.3%,
COc1ccc(CCOC2OC(CO)C(OC(=O)/C=C/c3ccc(O)c(OC)c3)C(O[C@H]3O[C@@H](C)[C@H](O)[C@@H](O)[C@H]3O)C2O)cc1O (stereo not given in full),8.7%,
COc1ccc(C(=O)CSc2nnc(-c3ccco3)o2)cc1,-1.34%,
Cc1ccc(C)c(NC(=O)C2CCCN2C(=O)OC(C)(C)C)c1 (stereo not given),5.16%,
CCc1nccn1S(=O)(=O)c1cccc([N+](=O)[O-])c1,5.21%,
CN(C)Cc1c(O)ccc2occ(C(O)c3ccccc3)c12 (stereo not given),0.876%,

Structure (SMILES),"activity change, negative = growth inhibition",Potency
Cc1ccc(Nc2nc(CSc3nnc(-c4ccncc4)n3-c3ccccc3C)cs2)cc1,,13 µM (active)
CS(=O)(=O)N1CCc2cc(C(=O)Nc3ccccc3)ccc21,-7.48%,
CC1CCC(NC(=O)c2ccc(N3CCCC3=O)cc2)CC1 (stereo not given),-14.2%,
CC(=O)N/C(=C\c1ccccc1)C(=O)OC(C)C(=O)N(C)c1ccccc1 (stereo not given),9.34%,
Cc1ccccc1OCc1nc2c3cnn(-c4ccccc4F)c3ncn2n1,-21.3%,
Cc1cccc(OC(C)C(=O)N2CCc3ccccc3C2)c1 (stereo not given),-13.5%,
Cc1nc(NCCN)c(C#N)c2c1COC(C)(C)C2,-10.5%,
CCOc1cc(C)c(Cl)cc1S(=O)(=O)n1nnc2ccccc21,-14.4%,
Cc1ccc(-c2noc(CSc3nnc(-c4cccs4)n3C)n2)cc1,-25.9%,
Cc1ccc(S(=O)(=O)c2c[nH]c3ccc(C)cc3c2=O)cc1,-15.1%,
COc1c(Br)cc2c(C)c(C(=O)N3CCOCC3)oc2c1Br,,20.6 µM (active)
Brc1ccccc1/C=N/Nc1nc2ccccc2o1,-26.5%,
Cc1cc(C)n(S(=O)(=O)c2cccc([N+](=O)[O-])c2)n1,-8.29%,
CCOc1ccc(C(=O)Nc2ccc3nc4c(c(Nc5ccccc5OC)c3c2)CCCC4)cc1,,4.11 µM (active)
O=[N+]([O-])c1cc2ccccc2nc1-c1ccccc1,-16%,
CC(C)[C@H](NC(=O)OCc1ccccc1)C(=O)OCc1ccccc1,5.67%,
O=C(NCCOc1ccccc1Cl)C(=O)Nc1ccccc1,,20.6 µM (active)
CC(=O)O[C@H]1c2ccccc2-c2ccccc2[C@@H]1OC(C)=O,6.3%,
CC1O[C@H](OC2C(COC3OC(CO)C(O)[C@H](O)C3O)OC(OC3CC[C@]4(C)C(CC[C@@]5(C)[C@@H]4C=C[C@]46OC[C@@]7(CCC(C)(C)C[C@H]74)C(O)C[C@@]56C)C3(C)C)C(O)C2O)C(O)C(O)C1O (stereo not given in full),-3.08%,
CCn1c(CNC(=O)C23CC4CC(CC(C4)C2)C3)nnc1SCC(=O)Nc1ccc(OC)cc1,-21.9%,
CC(C)NC(=O)N1CCC2(CC1)CCN(C(=O)c1cccn1C)CC2,3.36%,
O=C(NCc1cccnc1)c1cccc(-c2cc3ccccc3oc2=O)c1,6.42%,
CCN(C(=O)c1cc([N+](=O)[O-])ccc1NCc1cccnc1)c1ccccc1,-12%,
Cc1ccccc1OC/C(O)=C(\C#N)c1nc2ccccc2[nH]1,-3.62%,
O=C(CN1CCCCCC1)NCCN1C(=O)S/C(=C\c2ccccc2Cl)C1=O,-18.4%,
